Screening data from PubChem.
Vaccinia pol inh: inhibitors of vaccinia virus processive DNA synthesis (E9 polymerase); AID 493162; in vitro processive DNA synthesis, absorbance read-out; hits give low values; normalized absorbance, % (no concentration beside the values); hit rate 0.94% among 46,000; in the data active = normalized absorbance mostly below about 85%, no sharp cut-off; inactive = mostly above about 86%
Large screens that a line does not name were inactive. Many of the other results were omitted from the sample, so hits are more common in it than they were.

COc1ccc2nc(SC(=O)c3ccccc3)nc(C)c2c1	none
CC(=O)Nc1ccc2nc(NC(=O)CCOc3ccccc3)sc2c1	none
O=C1/C(=C/C2CCCO2)CC/C1=C\C1CCCO1 (centres undefined)	Vaccinia pol inh 14.0
COc1ccc2c(c1)c(C#N)c1n2CCN=C1N(C)C	none
CC[C@H](C)[C@H](N)C(=O)N[C@@H](CC(N)=O)C(=O)N[C@@H](CC(C)C)C(=O)N[C@@H](CCCCN)C(=O)N[C@@H](C)C(=O)N[C@@H](CC(C)C)C(=O)N[C@@H](C)C(=O)N[C@@H](C)C(=O)N[C@@H](CC(C)C)C(=O)N[C@@H](C)C(=O)N[C@@H](CCCN)C(=O)N[C@@H](C)C(=O)N[C@@H](CC(C)C)C(=O)N[C@@H](CC(C)C)C(N)=O	Vaccinia pol inh 45.2
O=C1CC(N(O)c2ccccc2)C(=O)N1c1ccc(N2CCOCC2)cc1 (centres undefined)	none
CCN(CC)c1ncnc2c1[nH]c1ccc(C)cc12	none
Cc1cc(C(=O)O)c(C#N)c(N)n1	none
c1ccc2cc3c(Nc4ccc(N5CCOCC5)cc4)ccnc3cc2c1	Vaccinia pol inh 67.1
O=C(O)CCc1cc(Cl)no1	none
CCCNC(=O)C1CCCN(c2nc3c(C)cc(C)cc3s2)C1 (centres undefined)	none
COc1ccc(CSc2ncn[nH]2)cc1	none
O=C(CSc1cn(CCNC(=O)c2ccccc2)c2ccccc12)Nc1nccs1	none
CCc1ccc(/C=C2/C(=O)N(c3ccccc3)N=C2C)cc1	none
CC(NC(=O)c1ccco1)C(=O)Nc1ccc(OCc2ccccc2)cc1 (centres undefined)	none
Oc1ccc(C2CC(c3ccccc3O)=Nc3ccccc3S2)cc1 (centres undefined)	none
Nc1cc(=O)[nH]c(=O)n1CC12CC3CC(CC(C3)C1)C2	none
Cc1c(C(=O)O)oc2ccc3c(c12)C(=O)CC(C)(C)O3	none
Cc1c(C)n(Cc2ccccc2)c2ccc(C(=O)OCCN3CCOCC3)cc12	none
O=C1NC(=Nc2cccc(C(=O)O)c2)S/C1=C/c1ccc(-c2ccc(C(=O)O)cc2)o1	Vaccinia pol inh 29
O=C(O)c1ccc(-c2ccc(/C=C3\Sc4ccccc4C3=O)o2)cc1	none
Cc1cccc(C(=O)NC(C)(C)CC(C)(C)C)c1	none
CCc1ccc(OCCCC(=O)Nc2ncn[nH]2)cc1	none
O=C(NCCCN1CCCCC1)c1cc(Sc2ccc(F)cc2)nc2ccccc12	none
Cc1ccc(/C=C2\CC/C(=C\c3ccc(C)o3)C2=O)o1	none
Cc1ccc(C(=O)Nc2nnc(SCc3ccccc3)s2)cc1	none
CC(C)OC(=O)CSc1ncnc2scc(-c3ccccc3)c12	none
CC1(C)CC(=O)C(=Cc2ccc3c(c2)OCCO3)C(=O)C1	none
CCOc1ccccc1C(=O)Nc1nc2ccc(S(C)(=O)=O)cc2s1	none
CC1=C(/C=C/C(C)=C/C=C/C(C)=C/C(=O)Nc2ccc(O)cc2)C(C)(C)CCC1	none
CCOC(=O)c1c(NC(=O)CCCC(=O)O)sc(C)c1C	none
COC(=O)C12CC3CC(CC(Br)(C3)C1)C2	none
CCOc1ccccc1Nc1nc2cc(Cl)ccc2o1	none
CCN(CC)C(=O)Cn1nnc(-c2ccc(C)cc2)n1	none
Cc1ccc2oc(=O)c3cc(C(=O)NCCCN4CCCCCC4)sc3c2c1	Vaccinia pol inh 68
CC(C)NC(=O)c1cc2c(s1)-c1ccccc1SC2	none
N#Cc1ccc(CSC2=NCCN2)cc1	Vaccinia pol inh 71
Cn1cc(C=Nc2ccccc2)c2ccccc21	none
O=C(O)c1cc(-c2cccs2)nc2ccc(Br)cc12	Vaccinia pol inh 33.8
Cc1ccc(N2CCN(C(=O)c3nc(-c4ccncc4)no3)CC2)c(C)c1	none
CCCCN1CN=C(Nc2nc(C)c3ccccc3n2)NC1	none
O=C(NCc1ccco1)c1cc(-c2ccc(F)cc2)nc2ccccc12	none
CSc1nc2ccc(NC(=O)/C=C/c3cccs3)cc2s1	none
COC(=O)[C@@]1(C)CCCC2(C)c3ccc(C(C)C)cc3CCC21 (some centres undefined)	none
COc1ccc(-c2noc(-c3ccc(Cl)c(Cl)c3)n2)cc1	none
CCCCN(C)C(=O)c1cc2c(Cl)nc3ccccc3c2s1	none
O=C(O)/C=C/c1ccc(-c2ccc(Cl)cc2)o1	none
COC(=O)C1=C(C)N(c2ccc(C(C)C)cc2)C(=O)/C1=C\c1ccco1	none
NNC(=O)CC1=Nn2c(nnc2-c2cccs2)SC1	none
COc1ccc2nc(/N=C(\N)NC(=O)N3c4ccccc4Sc4ccccc43)nc(C)c2c1	none
CN1CN=C(SCc2cccc(C#N)c2)NC1	Vaccinia pol inh 76
Cc1sc2ncn(CC(=O)OC3CCCCC3)c(=O)c2c1C	none
CC(C)N1C(=O)C(C#N)C2(CCNCC2)C(C#N)=C1S (centres undefined)	none
Cn1c(/N=C/c2cc(C(C)(C)C)c(O)c(C(C)(C)C)c2)nc2ccccc21	none
c1ccc(-c2csc3nc4ccccc4n23)cc1	none
COc1ccc(-c2nc3ccccc3n2C(C)C)cc1OC	none
CCc1cccc(NC(=O)c2cc3cc4ccc(C)cc4nc3s2)c1	none
Cc1nc(NC2=NCN(Cc3ccccc3)CN2)nc2ccccc12	Vaccinia pol inh 73.4
COc1ccc2c(C)nc(/N=C(\N)NC(C)=O)nc2c1	Vaccinia pol inh 53.6
COc1ccc(CNc2ncn[nH]2)cc1OC	Vaccinia pol inh 82
COC(=O)c1cccc(Oc2nc(Nc3ccccc3F)nc(N3CCC4C=CC=CC4C3)n2)c1 (centres undefined)	none
CC(C)c1ccc2c(c1)CCC1C(C)(CNC(=O)/C=C/C(=O)O)CCCC21C (centres undefined)	Vaccinia pol inh 81.3
Ic1ccccc1/C=N/n1cnnc1	none
COC(=O)c1cc(-c2ccccn2)no1	none
CCc1cc2c(=O)c(-c3ccc4c(c3)OCO4)coc2cc1O	Vaccinia pol inh 82
Cc1ccc2oc(=O)c3cc(C(=O)NCCN4CCN(Cc5ccccc5)CC4)sc3c2c1	none
OCCN=c1cc(-c2ccccc2)oc2ccc(Cl)cc12	Vaccinia pol inh 41
c1ccc(-c2cc3c(N4CCc5ccccc54)ncnc3s2)cc1	none
CC1CC(C)CN(C(=O)COc2ccccc2)C1 (centres undefined)	none
CCSc1nnc2c(=O)[nH]c(=O)[nH]c2n1	none
CNc1c(NC(C)=O)c(=O)oc2ccccc12	none
CN1CCN(Cc2c(O)ccc3c4c(c(=O)oc23)CCCC4)CC1	none
O=C(O)CSc1ncnc2scc(-c3ccc(Br)cc3)c12	Vaccinia pol inh 68
Cc1ccc2oc(-c3ccccc3)cc(=NCCO)c2c1	Vaccinia pol inh 49
CCOC(=O)CCc1ccc(OCc2c(C)c(C)c(C)c(C)c2C)cc1	none
CN[C@@H]1CC2(C)OC([C@@H]1OC)n1c3ccccc3c3c4c(c5c6ccccc6n2c5c31)C(=O)NC4 (some centres undefined)	Vaccinia pol inh 55.7
Cc1cc(C)cc(N=Cc2cccc(OCc3ccccc3)c2)c1	none
CN1CCN(c2cc(-c3ccncc3)nc3ccccc23)CC1	none
CCOC(=O)c1ccc(NC(=O)c2ccc(Cl)cc2)cc1	none
CC1CCN(C(=O)c2cc3c(s2)-c2ccc(Cl)cc2SC3)CC1	none
O=C(NCCc1ccccc1)c1ccc2c(c1)N(Cc1ccc(F)cc1)C(=O)c1ccccc1S2=O (centres undefined)	none
Cc1ccc2nc(NC(=O)c3ccccc3C(=O)O)sc2c1	none
O=C(NCCOc1ccccc1F)c1ccccc1Nc1cccc2ccccc12	none
COc1ccc(Cc2nc(-c3ccc(Br)cc3)no2)cc1	none
CCOc1ccc(Nc2nc(Nc3ccc(OCC)cc3)nc(SC3=NCCS3)n2)cc1	none
CC1CC(C)CN(CCCNC(=O)c2cc3c(=O)[nH]c4ccccc4c3s2)C1 (centres undefined)	Vaccinia pol inh 58
Nc1c(C(=O)N2CCc3ccccc32)sc2nc(C(F)(F)F)c3c(c12)CCCC3	none
Cc1ccccc1Nc1sc(C(=O)c2ccccc2)c(N)c1C(N)=O	none
CN1CCN(c2cc(-c3ccccc3)nc3ccccc23)CC1	Vaccinia pol inh 78.9
Cc1c(C)n(CCN(C)C)c2ccc(C(=O)OCCN(C)C)cc12	Vaccinia pol inh 61.7
Cc1cccc(N(C)C(=O)c2ccc3c(=O)n4c(nc3c2)CCCCC4)c1	none
COc1ccc2[nH]c(O)c(N=O)c2c1	none
CN(CC(O)Cn1c2ccccc2c2ccccc21)S(C)(=O)=O (centres undefined)	none
NC(CSCc1oc(-c2ccccc2)cc1C(=O)O)C(=O)O (centres undefined)	Vaccinia pol inh 77
